High-throughput results: PubChem BioAssay, National Center for Advancing Translational Sciences (NCATS)
Sfp PPTase inh = blocks B. subtilis Sfp PPTase activity; Potency, µM, inactives show largest response in the series, negative = inhibition, actives largely listed as inhibitors; 3.5% of 310,000 active; Biochemical Sfp PPTase activity, qHTS;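 further: the enzyme is Sfp with the accession as filed and its product quenches rhodamine fluorescence; 0% = enzyme reaction without inhibitor and -100% = no enzyme wells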
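Sfp 15 nM + cpd, 15 min RT; start w/ rhodamine-CoA 5 uM, BHQ-2-YbbR 12.5 uM (final); 50 mM Hepes pH 7.6, 10 mM MgCl2, 0.01% NP-40, 0.01% BSA; read 525/598 nm at 0 and 30 min.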
HP1b chromo inh = blocks HP1-beta chromodomain binding to methylated histone tails | Potency, µM (series often up to 114 µM), without a hit: at the top dose activity change, negative = inhibition, usual class: inhibitors | AID 540317 | 0.56% of 390,000 active | P83916 | AlphaScreen HP1-beta / biotin-H3K9me3 peptide binding; further: nearly all actives have a fitted effect of over 70% in size
Target sequence (P83916 whole entry, looked up): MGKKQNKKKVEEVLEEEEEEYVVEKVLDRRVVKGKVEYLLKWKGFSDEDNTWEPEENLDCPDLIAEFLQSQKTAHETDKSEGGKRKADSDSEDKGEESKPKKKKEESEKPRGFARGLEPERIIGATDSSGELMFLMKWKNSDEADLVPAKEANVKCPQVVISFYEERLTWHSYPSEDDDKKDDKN
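AlphaScreen: HP1-beta (50 nM) preformed 30 min with biotin-H3(1-18)K9me3 peptide (50 nM) in PBS pH 7.4, 0.01% Tween-20. Compound added for 30 min at RT, then streptavidin donor/nickel chelate acceptor beads (10 ug/mL) for 30 min.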
G9a inh = inhibitors of human histone lysine methyltransferase G9a | G9a H3K9 monomethylation, AlphaScreen, 2 h | Potency, µM (highest dose often 102 µM), for the others: at the highest dose activity, negative = inhibition, hits mostly inhibitors | 8.8% of 350,000 active | AID 504332; further: on the % scale 0 is the no-effect control and ±100 the full control effect; nearly all actives have a fitted effect of over 75% in size
Target sequence (Q96KQ7 913-1193 limits assumed): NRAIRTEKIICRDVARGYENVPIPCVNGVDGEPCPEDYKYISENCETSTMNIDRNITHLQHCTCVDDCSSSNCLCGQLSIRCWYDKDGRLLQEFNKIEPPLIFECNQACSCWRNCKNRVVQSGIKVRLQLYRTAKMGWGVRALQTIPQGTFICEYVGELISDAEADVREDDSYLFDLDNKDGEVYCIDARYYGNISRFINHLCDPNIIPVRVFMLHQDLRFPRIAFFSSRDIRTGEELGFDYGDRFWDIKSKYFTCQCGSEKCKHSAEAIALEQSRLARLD
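G9a (20 nM) was preincubated 15 min with compound, then reacted 2 h at room temperature with 500 nM biotin-H3K9 peptide and 20 µM SAM. Monomethyl-H3K9 detected by AlphaScreen using anti-H3K9me1 antibody.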
PLK1 PBD block = inhibitors of human PLK1 polo-box domain binding | P53350 | Plk1 PBD binding of FITC phosphopeptide, fluorescence polarization | Potency, µM, for inactives: max response, negative = inhibition, most hits filed as inhibitors | 2.8% of 360,000 active | AID 720504; further: series mostly up to about 57 µM; on the % scale 0 is the no-effect control and ±100 the full control effect; nearly all actives have a fitted effect of over 65% in size
BAZ2B inh = blocks human BAZ2B. AlphaScreen BAZ2B-H3K14Ac peptide displacement. 4.4% of 360,000 active. Potency, µM (doses to about 114 µM), inactives show top-dose activity change, negative = inhibition, hits mostly inhibitors. Q9UIF8; further: on the % scale 0 is the no-effect control and ±100 the full control effect; nearly all actives have a fitted effect of over 60% in size
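AlphaScreen displacement of biotin-H3(5-23)K14Ac peptide (50 nM final) from BAZ2B (50 nM final) in PBS pH 7.4, 0.01% Tween-20; complex preformed 30 min RT, then compounds (top 110 uM) 30 min RT, beads 20 min dark.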
JMJD2A Tudor = JMJD2A Tudor domain (human) inhibition. Potency, µM (top dose mostly 114 µM), without a hit: top-dose activity change, negative = inhibition, hits mostly inhibitors. AlphaScreen JMJD2A-Tudor / H3K4me3 peptide binding. 4.4% of 390,000 active. O75164; further: on the % scale 0 is the no-effect control and ±100 the full control effect; nearly all actives have a fitted effect of over 50% in size
The depositor's hits bear a star; ? = inconclusive; . = no result shown; ! = not active in a repeat; [ ] = dose if it differs, or a comment. A selection: hits, their analogues and other compounds. The true share with any hit is near 12%. The call rests on the fitted dose curve; in most records, active means well fitted curve in the direction sought with a large enough effect; inconclusive means small, poorly fitted or top-dose-only effect, or another doubt; inactive means no such curve, though single readings can be large; an effect the other way counts as inactive or inconclusive. Potency means the concentration at half of the fitted maximal effect.

SMILES	Sfp PPTase inh	HP1b chromo inh	G9a inh	PLK1 PBD block	BAZ2B inh	JMJD2A Tudor
O=C(O)CCCc1ccc(N(CCCl)CCCl)cc1	-9%	22%	-1%[59 µM]	-21%	56µM*	-31%
O=c1c2ccccc2nc(CSc2ncnc3nc[nH]c23)n1-c1ccccc1	50µM*	-32%	?	-7%	10%	32µM*
CCCCCc1nc2ccccc2c(=O)n1-c1ccc(C)cc1	.	35%	0%[59 µM]	.	0%	17%
CN(C(=O)Cc1ccc(Cl)c(Cl)c1)[C@@H](CN1CCCC1)c1cccc(OCC(=O)O)c1	-2%	.	.	.	.	.
Cc1cc(N2C(=O)CC(N3CCC(n4c(=O)[nH]c5ccccc54)CC3)C2=O)no1 (configuration not stated)	?	-4%	?	27µM*	0%	-18%[11.4 µM]
COc1ccc(C(C)=O)cc1Cc1c(O)[nH]c(=S)[nH]c1=O	50µM*	-7%	8.9µM*	?	-18%	?
Cc1ccc(S(=O)(=O)Nc2ccc3c(c2)CC(=O)N([C@H](C)CO)C[C@@H](C)[C@H](CN(C)S(=O)(=O)c2ccccc2)O3)cc1	.	5%	.	21µM*	.	?
CC1=NN(c2ccccc2)C(=O)C1/C=C1\C(=O)NC(=O)N(c2ccc(C)c(C)c2)C1=O (configuration not stated)	-20%	-14%	45µM*	21µM*	?	-5%[11.4 µM]
Fc1cccc(F)c1CN1CCN(c2ccc(Cl)cc2)CC1	3%	-1%	13%	-1%	-7%	-18%
S=c1[nH]nc(Cn2c(-c3ccccn3)nc3ccccc32)n1-c1ccc2c(c1)OCCO2	79µM*	?	-135%[59 µM]	-15%	-6%	3.2µM*
CN(Cc1ccccc1)Cc1ccccc1OC(=O)N(C)C	16%	32%	45µM*	1%	-4%	-14%
O=c1[nH]c(=O)n(CCC2=CCCCC2)c(O)c1C=NC1CCN(Cc2ccccc2)CC1	2%	23%	18%	-2%	0%	-7%
O=C(CN1CCCCC1c1cccnc1)c1ccccc1 (configuration not stated)	-25%	.	.	.	.	.
CCN(CC)CCOc1ccccc1C(=O)CCc1ccccc1	21%	.	?	.	.	.
Cc1ccc(CCN2CC(C(=O)N3CCC4(CC3)OCCO4)CC2=O)cc1 (configuration not stated)	2%	22%	.	-12%	8%	-12%
CC(=O)[C@H]1CC[C@H]2[C@@H]3CC[C@H]4C[C@](C)(O)CC[C@]4(C)[C@H]3CC[C@]12C	3%	.	7.9µM*!	.	.	.
Nc1ccccc1C(=O)OCC(=O)N1CCc2ccccc21	21%	38%	11%[59 µM]	3%	3%	-11%
O=C1NC(=O)C(CCc2ccncc2)(CCc2ccncc2)C(=O)N1CCc1ccccc1	-8%	5%	.	-11%	-5%	-11%
COc1ccc(F)cc1CN1CCN(C(=O)CCC(=O)Nc2nnc(CC(C)C)s2)CC1	13%	40%	-4%	8%	4%	-2%
C[C@@]12CCC(=O)C[C@@H]1CC[C@@H]1[C@@H]2CC[C@]2(C)C(=O)CC[C@@H]12	12%	.	-41%[2.33 µM]	.	.	.
C/C(=N\N(C)c1ccccc1)c1c(O)[nH]c(=O)[nH]c1=O	7%	21%	50µM*	7%	-3%	-7%
COc1ccc(/C=C/C(=O)NC(=S)N2C[C@H]3C[C@H](C2)c2cccc(=O)n2C3)cc1OC	-18%	22%	35µM*	-11%	-31%	-20%
COCCNC(=O)c1c(NC(=O)c2ccco2)n(Cc2ccccc2)c2nc3ccccc3nc12	22µM*	70%	?	-6%	7%	-5%
CCOC(=O)[C@]12Cc3ccccc3[C@H]1N(Cc1ccccc1)C(=O)c1cc(OC)ccc12	.	.	.	-28%	.	.
O=C(c1ccncc1)N1CCC[C@@]2(CCN(Cc3nccs3)C2)C1	21%	.	-2%[12.7 µM]	.	.	.
SMILES	Sfp PPTase inh	HP1b chromo inh	G9a inh	PLK1 PBD block	BAZ2B inh	JMJD2A Tudor
CCCCCc1nc2c(c(=O)c3ccccc3n2C)c(=O)n1C1CCCCCC1	40µM*	1%	-4%	-13%	-24%	-27%
CCCN(CCC)c1c([N+](=O)[O-])cc(S(N)(=O)=O)cc1[N+](=O)[O-]	14%	.	.	.	.	.
C[C@@H]1O[C@H](O[C@H]2C[C@@H](O)[C@@]3(CO)[C@H]4[C@@H](O)C[C@]5(C)[C@@H](C6=CC(=O)OC6)CC[C@]5(O)[C@H]4CC[C@]3(O)C2)[C@@H](O)[C@H](O)[C@@H]1O	15%	.	24%[21.5 µM]	.	.	.
O=C(NC1(C(F)(F)F)Oc2ccccc2O1)N1CCC2(CC1)OCCO2	-1%	?	1.8µM*	-3%	-5%	45µM*
CC(C)(C)c1ccc(C(=O)Nc2ccc3nc(SCC(=O)N4CCCC4)sc3c2)cc1	.	45%	5%[59 µM]	.	-9%	-21%
C=CCn1c(C)c(C=C2C(=O)NC(=O)NC2=O)c2ccccc21	-8%	22%	50µM*	27µM*	-38%	-30%
CC(C)(C)CC(C)(C)c1ccc(O)cc1	28%	.	.	.	.	.
CC(=O)Nc1ccc(N(C(=O)Cn2nnc3ccccc32)C(C(=O)NC2CCCC2)c2ccc(O)c(O)c2)cc1 (configuration not stated)	-14%	-15%	50µM*	-16%	-18%	-17%
COC(=O)c1ccc(N2C(=O)CC(N3CCC(n4c(=O)[nH]c5ccccc54)CC3)C2=O)cc1 (configuration not stated)	0%	44%	?	-9%	-1%	-25%
CCN1C[C@@]2(COC)CC[C@H](O)[C@@]34[C@@H]2C[C@@H]([C@@H]13)[C@]1(O)C[C@@H](OC)C2C[C@H]4[C@H]1[C@H]2OC(C)=O	13%	.	26%[21.5 µM]	.	.	.
O=c1[nH]c(=O)n(Cc2ccc(F)cc2)c(O)c1/C=N/Nc1ccccc1	-8%	8%	10µM*	-13%	-15%	-32%
Cn1cccc1CN1CCN(C(=O)COc2ccccc2)CC1	-15%	?	?	1%	45µM*	7.1µM*
COc1ccc(-n2c(-c3ccco3)nc3c(cnn3-c3ccc(Cl)cc3)c2=O)cc1	.	20%	?	.	.	-25%
CN1CN(c2ccccc2)C2(CCN(CCCSc3ccccc3NC(=O)/C=C/c3ccccc3)CC2)C1=O	.	?	.	1%	.	40µM*
C[C@]12C=CC(=O)C=C1CC[C@@H]1[C@@H]2CC[C@@]2(C)[C@H]1CC[C@]2(C)O	11%	.	31%[59 µM]	.	.	.
Cc1ccc(CN2CCSc3ccc(C(=O)N4CCC5(CC4)OCCO5)cc32)cc1	-9%	11%	50µM*	-12%	-38%[57.1 µM]	?
C=C(C)C1Cc2c(ccc3c(=O)c4c(oc23)COc2cc(OC)c(OC)cc2-4)O1 (configuration not stated)	-6%	.	.	.	.	.
O=C(O)Cn1cc(/C=C2\C(=O)NC(=O)N(c3ccc(Br)cc3)C2=O)c2ccccc21	28µM*	9%[57 µM]	56µM*	3µM*	-4%	-9%
CCOc1ccccc1CN1CCN(S(=O)(=O)CC)CC1	-27%	?	13µM*	-7%	50µM*	5.6µM*
